{"source": "PubChem BioAssay AID372", "about": "(MTDP, 2006)", "note": "About 770 (0.77%) of roughly 100,000 compounds were called active. The sample holds actives, similar compounds and a random draw of the others, so the mix is not that of the screen. Rule as the data show it: active = inhibition above about 50%; inactive = the rest.", "data": [{"target": "Gag-Pol polyprotein (Human immunodeficiency virus type 1 group M subtype B (isolate HXB2)) (UniProt P04585)", "experiment": "RNase H inhibition, HIV 1 Gag Pol polyprotein, FRET biochemical assay, screening (AID 372)", "conditions": "HIV-1 RT RNase H, FRET RNA/DNA substrate fluorescence; at 10 µM; hits give high values", "values": [{"smiles": "CCc1ccc(/C=C2\\SC(=O)NC2=O)cc1", "inhibition": "4% (inactive)"}, {"smiles": "O=C(/C=C/c1ccccc1)NC(=S)Nc1ccc(Br)cn1", "inhibition": "21% (inactive)"}, {"smiles": "COC(=O)CCCCCN1C(=O)c2ccccc2C1=O", "inhibition": "6% (inactive)"}, {"smiles": "Cc1ccc(OCCOc2ccc(Br)cc2/C=C2\\SC(=S)NC2=O)c(C)c1", "inhibition": "46% (inactive)"}, {"smiles": "Cc1cccc(OCCn2cc(C=C3C(=O)NC(=S)NC3=O)c3ccccc32)c1", "inhibition": "7% (inactive)"}, {"smiles": "Clc1cccc(OCCCN2CCOCC2)c1Cl", "inhibition": "2% (inactive)"}, {"smiles": "Cc1ccccc1OCCOC(=O)Nc1ccc(Cl)c(Cl)c1", "inhibition": "51% (active)"}, {"smiles": "CCC1CCc2c(sc(N)c2C#N)C1", "note": "(centres undefined)", "inhibition": "18% (inactive)"}, {"smiles": "Clc1ccc(Nc2nc(Oc3ccccc3)nc(N3CCOCC3)n2)cc1", "inhibition": "15% (inactive)"}, {"smiles": "COc1ccccc1N=Cc1c(O)n(-c2ccccc2F)c(=O)[nH]c1=O", "inhibition": "8% (inactive)"}, {"smiles": "COc1ccc2c(c1)-c1c(ssc1=S)C(C)(C)N2C(=O)c1ccccc1OC", "inhibition": "60% (active)"}, {"smiles": "CC1(C)CC(=O)C(C=NC2CCCCCCC2)=C(O)C1", "inhibition": "3% (inactive)"}, {"smiles": "O=C(NC(=S)Nc1cc(-c2nc3ccccc3s2)ccc1Cl)c1ccccc1", "inhibition": "37% (inactive)"}, {"smiles": "Cc1ccc(C(=O)NNC(=S)NC(C)(C)C)cc1", "inhibition": "6% (inactive)"}, {"smiles": "COc1ccc(C=C2C(=O)NC(=S)NC2=O)cc1OC(=O)c1cccc2ccccc12", "inhibition": "26% (inactive)"}, {"smiles": "CS(=O)(=O)N(CC(=O)N1CCCC1)c1cccc(Cl)c1", "inhibition": "6% (inactive)"}, {"smiles": "CCN1C(=O)/C(=C\\c2cc(Cl)ccc2O)SC1=S", "inhibition": "16% (inactive)"}, {"smiles": "CC1=C/C(=N/S(=O)(=O)c2ccc(C)cc2)C=C(Cl)C1=O", "inhibition": "17% (inactive)"}, {"smiles": "O=C(N/N=C/c1cccc(O)c1O)c1cc(O)cc(O)c1", "inhibition": "86% (active)"}, {"smiles": "O=C(Nc1ccc(Cl)cc1)c1ccc(Br)o1", "inhibition": "8% (inactive)"}, {"smiles": "O=C(/C=C/c1cccc([N+](=O)[O-])c1)Nc1ccc(-c2nc3ccccc3o2)c(O)c1", "inhibition": "14% (inactive)"}, {"smiles": "COc1cc(NC(=O)c2cccc(Cl)c2)ccc1NC(=O)c1cc2ccccc2o1", "inhibition": "34% (inactive)"}, {"smiles": "CCOC(=O)COc1ccc(C=O)cc1OCC", "inhibition": "0% (inactive)"}, {"smiles": "CCOc1cc(/C=C2/SC(=S)NC2=O)cc([N+](=O)[O-])c1OCCCOc1ccc(Cl)cc1", "inhibition": "27% (inactive)"}, {"smiles": "CCOc1ccccc1NC(=O)CSCc1ccccc1Cl", "inhibition": "51% (active)"}, {"smiles": "CSCCOC(=O)C1=C(C)NC(=O)NC1c1ccc([N+](=O)[O-])cc1", "note": "(centres undefined)", "inhibition": "22% (inactive)"}, {"smiles": "CC(=O)CSc1nc(-c2ccccc2)c(-c2ccccc2)o1", "inhibition": "50% (active)"}, {"smiles": "CC(C)NS(=O)(=O)c1ccc(Br)cc1", "inhibition": "0% (inactive)"}, {"smiles": "COc1ccc(-c2csc(/C(C#N)=C/Nc3ccc(S(=O)(=O)Nc4nccs4)cc3)n2)cc1", "inhibition": "6% (inactive)"}, {"smiles": "O=C(/C=C/c1ccco1)Nc1cccc(-c2nc3ccccc3o2)c1", "inhibition": "10% (inactive)"}, {"smiles": "O=C1S/C(=C/c2ccccc2)C(=O)N1CNc1ccc(I)cc1", "inhibition": "3% (inactive)"}, {"smiles": "O=C(c1ccccc1)c1cc(Cl)cc2c1NC(C(=O)O)C1CC=CC21", "note": "(centres undefined)", "inhibition": "30% (inactive)"}, {"smiles": "Cc1ccc(C(=O)Nc2ccc(-c3nc4cc5ccccc5cc4[nH]3)cc2)cc1[N+](=O)[O-]", "inhibition": "80% (active)"}, {"smiles": "CCOc1ccc(C(=O)Nc2cccc(-c3nc4cc(C)ccc4o3)c2C)cc1Br", "inhibition": "11% (inactive)"}, {"smiles": "O=C(Nc1ccc(Cl)cc1)c1ccccc1C(=O)c1ccc(Cl)cc1", "inhibition": "18% (inactive)"}, {"smiles": "Oc1[nH]c2ccc(Br)cc2c1N=Nc1ccc2ccccc2n1", "inhibition": "52% (active)"}, {"smiles": "Cc1ccc(Sc2ccc(/C=C(\\C#N)C(=O)NCc3ccccc3)o2)cc1", "inhibition": "50% (active)"}, {"smiles": "COc1cc(C(=O)NC(=S)Nc2cccc(-c3nc4ncccc4o3)c2C)cc(OC)c1OC", "inhibition": "17% (inactive)"}, {"smiles": "COc1cc(C2C(C(=O)/C=C/c3ccccc3)=C(O)C(=O)N2c2ccccn2)ccc1O", "note": "(centres undefined)", "inhibition": "6% (inactive)"}, {"smiles": "COc1ccc(N2C(=O)NC(=O)/C(=C/c3ccc(I)o3)C2=O)cc1", "inhibition": "11% (inactive)"}, {"smiles": "O=C1/C(=C\\c2ccc(O)c(O)c2)SC(=S)N1c1ccc(F)cc1", "inhibition": "74% (active)"}, {"smiles": "COc1ccc(Br)cc1C(=O)Nc1ccc(Cl)cn1", "inhibition": "26% (inactive)"}, {"smiles": "COc1cc(/C=C2/SC(N)=NC2=O)ccc1OCc1ccccc1[N+](=O)[O-]", "inhibition": "39% (inactive)"}, {"smiles": "O=[N+]([O-])c1ccc(Cl)c(S(=O)(=O)Nc2ccccn2)c1", "inhibition": "0% (inactive)"}, {"smiles": "O=C(N/N=C/c1cccc(/C=N/NC(=O)c2cccnc2)c1)c1cccnc1", "inhibition": "0% (inactive)"}, {"smiles": "CC(Nc1cc(N2CCN(C)CC2)ccc1[N+](=O)[O-])c1ccc(Br)cc1", "note": "(centres undefined)", "inhibition": "9% (inactive)"}, {"smiles": "CCc1ccc2oc(-c3ccc(C)c(NC(=O)COc4ccc(Cl)cc4)c3)nc2c1", "inhibition": "52% (active)"}, {"smiles": "COc1ccc2ccccc2c1/C=N/NC(=O)c1ccc(-c2ccccc2)cc1", "inhibition": "13% (inactive)"}, {"smiles": "COc1cc2ccccc2cc1C(=O)Nc1cc([N+](=O)[O-])ccc1F", "inhibition": "46% (inactive)"}, {"smiles": "COc1ccc(OC)c(/C=C/C(=O)c2c(-c3ccccc3)c3cc(Br)ccc3[nH]c2=O)c1", "inhibition": "37% (inactive)"}, {"smiles": "O=S(=O)(Nc1cccc(Br)c1)c1ccc2ccccc2c1", "inhibition": "50% (active)"}, {"smiles": "O=C(NC(=S)Nc1ccc(O)c(-c2nc3ccccc3o2)c1)c1ccc(F)cc1", "inhibition": "56% (active)"}, {"smiles": "CCOC(=O)c1c[nH]c2ccc(Cl)cc2c1=O", "inhibition": "14% (inactive)"}, {"smiles": "O=C(Nc1ccc2oc(-c3ccccc3)nc2c1)c1ccc2c(c1)OCCO2", "inhibition": "11% (inactive)"}, {"smiles": "CCN1C(=O)NC(c2ccc(Br)cc2)C(C(=O)OCCOC)=C1C", "note": "(centres undefined)", "inhibition": "0% (inactive)"}, {"smiles": "COc1cc(/C=C2\\SC(=S)N(c3cccc(Cl)c3)C2=O)ccc1O", "inhibition": "38% (inactive)"}, {"smiles": "O=C1NC(=S)S/C1=C\\c1cccc(OS(=O)(=O)c2cccc([N+](=O)[O-])c2)c1", "inhibition": "44% (inactive)"}, {"smiles": "O=c1[nH]n(-c2ccccc2)c(O)c1/C=C1\\C=Nc2ccccc21", "inhibition": "10% (inactive)"}, {"smiles": "CCN1C(=O)/C(=C\\c2ccc(O)c(OC)c2)SC1=S", "inhibition": "36% (inactive)"}, {"smiles": "COc1cc(C2C(C(=O)Nc3cccc(C)n3)=C(C)NC3=C2C(=O)CC(C)(C)C3)cc(OC)c1OC", "note": "(centres undefined)", "inhibition": "7% (inactive)"}, {"smiles": "CCSc1nnc(NC(=O)c2ccc(Cl)cc2)s1", "inhibition": "4% (inactive)"}, {"smiles": "CCOc1ccccc1NC(=O)CSCc1ccc(Cl)cc1Cl", "inhibition": "48% (inactive)"}, {"smiles": "O=C(Nc1ccc(-c2nc3ccccc3o2)cc1)c1cccs1", "inhibition": "5% (inactive)"}, {"smiles": "CCOC(=O)c1ccccc1NC(=O)c1cnn2c1NC(c1ccccc1)CC2C(F)(F)F", "note": "(centres undefined)", "inhibition": "17% (inactive)"}, {"smiles": "CC(C)Nc1nc(-c2cccnc2)nc2ccccc12", "inhibition": "8% (inactive)"}, {"smiles": "Cc1ccc(NCC(=O)N/N=C\\c2c(Br)cc(Br)c(O)c2Br)cc1", "inhibition": "17% (inactive)"}, {"smiles": "Cc1ccc2nc(-c3c(-c4ccccc4)c4cc(C)ccc4[nH]c3=O)cc(-c3ccccc3)c2c1", "inhibition": "31% (inactive)"}, {"smiles": "CN(C)c1nc(-c2ccccc2)c2cc(Cl)ccc2n1", "inhibition": "13% (inactive)"}, {"smiles": "CCOC(=O)c1c(C)oc2c1C(=O)C(=O)C(Br)=C2", "inhibition": "2% (inactive)"}]}]}
